# EPAC2 ag: EPAC2 (human) agonism; AID 720711; Potency, µM (titrated, usually from 154 µM), without a hit: top-dose activation, most hits filed as activators; 360,000 compounds, 0.079% hits; EPAC2 activation, biochemical qHTS; response scale: 100% = 6.5 mM cAMP response; Q8WZA2; further: nearly all actives have a fitted effect of over 50% in size
#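 Readout is BODIPY fluorescence (480 nm excitation, 540 nm emission), which falls as labeled GDP is exchanged off Rap1B. EPAC2 at 100 nM acted on 250 nM RAP1B-BODIPY-GDP with 50 uM GDP present.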
# EPAC2 antagonist: EPAC2 (human) antagonism. AID 720708. EPAC2 GEF exchange of Rap1B-BODIPY-GDP, fluorescence. 360,000 compounds, 0.18% hits. Q8WZA2. Potency, µM (top dose mostly 114 µM), for the others: at the top dose activity, negative = inhibition, actives largely listed as inhibitors; further: on the % scale 0 is the no-effect control and ±100 the full control effect; nearly all actives have a fitted effect of over 45% in size
# USP1 inh: inhibitors of human USP1/UAF1 deubiquitinase. recombinant USP1/UAF1, Ub-Rhodamine cleavage fluorescence. Potency, µM (doses to about 57.1 µM), without a hit: at the highest dose activity change, negative = inhibition, hits mostly inhibitors. 390,000 compounds, 0.23% hits; further: on the % scale 0 is the no-effect control and ±100 the full control effect; nearly all actives have a fitted effect of over 60% in size
# Target sequence (O94782 whole entry, looked up): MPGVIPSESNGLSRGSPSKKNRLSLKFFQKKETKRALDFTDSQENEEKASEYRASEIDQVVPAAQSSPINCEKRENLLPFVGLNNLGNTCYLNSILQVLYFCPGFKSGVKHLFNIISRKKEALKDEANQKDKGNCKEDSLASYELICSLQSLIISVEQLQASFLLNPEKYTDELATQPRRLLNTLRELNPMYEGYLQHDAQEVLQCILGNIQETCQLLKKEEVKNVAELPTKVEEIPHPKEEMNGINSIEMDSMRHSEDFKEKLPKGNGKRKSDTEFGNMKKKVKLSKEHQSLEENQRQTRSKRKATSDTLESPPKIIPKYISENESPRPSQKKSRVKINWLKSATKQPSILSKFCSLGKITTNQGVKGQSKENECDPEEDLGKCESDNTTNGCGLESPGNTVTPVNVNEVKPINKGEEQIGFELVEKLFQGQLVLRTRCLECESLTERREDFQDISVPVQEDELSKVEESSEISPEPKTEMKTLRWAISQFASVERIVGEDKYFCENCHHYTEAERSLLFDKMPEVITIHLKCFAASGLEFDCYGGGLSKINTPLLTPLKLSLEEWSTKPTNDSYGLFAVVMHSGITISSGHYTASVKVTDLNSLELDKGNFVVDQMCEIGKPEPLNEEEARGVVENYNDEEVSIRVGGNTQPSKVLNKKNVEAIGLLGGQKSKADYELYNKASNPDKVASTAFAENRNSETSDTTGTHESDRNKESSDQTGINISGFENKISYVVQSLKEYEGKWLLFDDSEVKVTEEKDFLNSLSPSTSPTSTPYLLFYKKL
#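 1 nM enzyme complex + cpd, 15 min RT; start with Ub-Rho 150nM final; kinetic fluorescence ex 480/em 540, 6 reads q60 s. Buffer 50mM HEPES pH 7.8, 0.5mM EDTA, 0.1 mg/ml BSA, 1mM TCEP, 0.01% Tween-20.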
# EPAC1 ag: activates human EPAC1 exchange factor. O95398. EPAC1 agonist qHTS, biochemical assay; response scale: 100% = response to 6.5 mM cAMP. Potency, µM (top dose mostly 154 µM), inactives show at the highest dose activation, hits mostly activators. 360,000 compounds, 0.073% hits; further: nearly all actives have a fitted effect of over 60% in size
#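 Nucleotide exchange by EPAC1 (100 nM) on Rap1B–BODIPY-GDP (250 nM) in the presence of 50 uM GDP is tracked fluorescently at 480/540 nm over 30 min. Signals are normalized to a 6.5 mM cAMP control.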
# EPAC1 antag: antagonists of human EPAC1. O95398. EPAC1 GEF assay, Rap1b-BODIPY-GDP exchange fluorescence. Potency, µM (titrated, usually from 115 µM), for inactives: top-dose activity change, negative = inhibition, actives largely listed as inhibitors. 360,000 compounds, 0.14% hits. AID 720709;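 further: plate controls were vehicle for no effect and positive control for full effect; nearly all actives have a fitted effect of over 50% in size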
# Numbers without * were called inactive; ? = inconclusive; . = no result given. Hits are enriched below; roughly 0.45% of the tested compounds scored in any of these assays. The call rests on the fitted dose curve; in most records, active means well fitted curve in the direction sought with a large enough effect; inconclusive means small, poorly fitted or top-dose-only effect, or another doubt; inactive means no such curve, though single readings can be large; an effect the other way counts as inactive or inconclusive. Potency means the concentration at half of the fitted maximal effect.
SMILES,EPAC2 ag,EPAC2 antagonist,USP1 inh,EPAC1 ag,EPAC1 antag
CCOC(=O)/C(=C/C=C1\Sc2cc(OCC)c(OCC)cc2N1CC)C(C)=O,?,18%,22µM*,?,34%
COC(=O)/N=C(/Cc1ccc(OC)cc1)c1ccc(OC)cc1,14%,56µM*,-22%,9%,-8%
CC(=O)NC(c1ccc(Cl)cc1Cl)c1ccc2cccnc2c1O (configuration not stated),4%,20µM*,-1%,-10%,?
O=C(Nc1ccc(Cl)cc1C(=O)O)c1ccc2c(c1)C(=O)N(Cc1ccco1)C2=O,1%,?,-13%,4%,79µM*
CCNc1ccc(Br)cc(C(=O)/C=C/c2ccc(Cl)cc2)c1=O,17%,-2%,32µM*,10%,12%
OC[C@@H]1[C@@H](c2ccc(F)cc2)C(c2ccccc2)=NN1c1ccccc1,18%,?,-33%,-6%,-5%
C[C@@H](NC(=O)CN(c1ccccc1)S(=O)(=O)N(C)C)c1ccccc1,.,.,-21%,.,.
CC(NC(=O)/C(C#N)=C/c1ccc(N2CCOCC2)cc1)c1ccccc1 (configuration not stated),?,-3%,-10%,89µM*,-23%
CCCCC(CC)C(=O)Nc1ccc(Nc2ccccc2)cc1 (configuration not stated),-13%,-19%,-13%,63µM*,40%
CN(C)c1ccc(/C=C/C(=O)c2ccccc2O)cc1,15%,4%,?,14%,7%
CCOc1ccc(NC(=O)c2ccc3c(SCC(=O)O)c4c(nc3c2)CCC4)cc1,.,.,-23%,.,.
CS(=O)(=O)N1N=C(c2ccco2)CC1c1ccc(Cl)cc1Cl (configuration not stated),6%,10µM*,-14%,4%,-5%
Cn1cc([C@]2(O)C(=O)Nc3ccc(Br)cc32)c2ccccc21,-2%,50µM*,.,-5%,0%
O=C(CSC1=Nc2ccccc2N=C(c2ccc(F)cc2)C1)Nc1cc(F)ccc1F,.,.,-22%,.,.
O/C=c1\ccc2cccc3nc(C(F)(F)F)nc1c23,?,82%,22µM*,89µM*,18%
Cc1cc(/C=C2\SC(=S)NC2=O)c(C)n1C,-6%,-2%,-19%,0%,?
CCOc1ccc(/C=C(\C#N)C(=O)Nc2cccnc2)cc1,-7%,4%,-20%,-5%,10%
Cc1ccc(CNC(=O)CSc2ncc3c(n2)-c2cc(Cl)ccc2N(C)S3(=O)=O)cc1,.,.,-12%,.,.
Cc1ccc(-n2c(O)c(C=Nc3ccccc3-c3n[nH]c(=S)[nH]c3=O)c3ccccc3c2=O)c(C)c1,-1%,-10%,-27%,-12%,15%
COc1cc(-c2nc3ccc(Cl)cn3c2Nc2ccc3c(c2)OCO3)ccc1O,.,.,-18%,.,.
CCCC(=O)NC1=C(Cl)C(=O)c2ccccc2C1=O,-1%,0%,18µM*,15%,-11%
CCN(C(=O)c1ccc2c(c1)N(Cc1cccc(Cl)c1)C(=O)c1ccccc1S2=O)c1ccccc1 (configuration not stated),.,.,-17%,.,.
CNc1ccc(Cl)cc1S(=O)(=O)c1ccccc1[N+](=O)[O-],6%,63µM*,.,-4%,-16%
CCOC(=O)c1c2c(n(Cc3ccccc3)c1C)C(=O)C(=O)c1ccccc1-2,0%,-1%,2.5µM*,2%,-18%
CC(C)CCn1c(SCc2cccc(F)c2)nc2ccsc2c1=O,.,.,-18%,.,.
SMILES,EPAC2 ag,EPAC2 antagonist,USP1 inh,EPAC1 ag,EPAC1 antag
CCC(=O)NC(c1ccc(C)cc1)c1ccc2cccnc2c1O (configuration not stated),-1%,16µM*,-12%,-6%,-25%
CC1CN(C(=O)Nc2ccc(C(=O)NCCc3ccccc3)cc2)c2ccccc2S1 (configuration not stated),.,.,3%,.,.
CC1CCCCN1c1cc(C#N)c(C#N)cc1[N+](=O)[O-] (configuration not stated),3%,-2%,7%,4%,-4%
CCCN1Cc2cccc(C(=O)Nc3ccc(OC)cc3OC)c2C1=O,.,.,-28%,.,.
CCc1ccc(S(=O)(=O)/N=C2\C=C(Nc3ccc(O)cc3)C(=O)c3ccccc32)cc1,11%,-24%,10µM*,-3%,?
O=C(O)CN1C(=O)/C(=C\c2cc(Br)ccc2OCc2ccccc2F)SC1=S,0%,56µM*,?,6%,?
CCOC(=O)c1c(NC(=O)/C=C/c2ccc3c(c2)OCO3)sc(C)c1CC,6.3µM*,11%,-11%,-13%,-1%
COc1ccc(NC2=C(NCCO)C(=O)c3ccccc3C2=O)cc1,-3%,-5%,25µM*,-1%,-27%
Cc1cccc(N=C2C(=O)Nc3c(Cl)cccc32)c1,7%,-5%,-20%,9%,-6%
Cc1ccc(NC(=O)CN2C(=O)S/C(=C/c3ccc(O)c([N+](=O)[O-])c3)C2=O)cc1C,-12%,?,-12%,1%,45µM*
COc1ccccc1CNc1cc(C)nc2nc(-c3ccc(C)cc3)nn12,.,.,-25%,.,.
COc1ccc(C(=O)NCCc2sc(-c3cccc(F)c3)nc2C)cc1,.,.,-1%,.,.
Cc1ccc(-n2ncc3c(NNC(=O)c4ccco4)ncnc32)c(C)c1,-5%,8%,?,1%,-14%
COc1ccc(C2C(C(=O)c3cccs3)=C(O)C(=O)N2c2nncs2)cc1 (configuration not stated),-21%,18%,2µM*,-7%,-10%
CCCn1c(=N)c(C#N)cc2c(=O)n3ccccc3nc21,5%,12%,?,13%,15%
Cc1cc(/C=C2\SC(=S)NC2=O)c(C)n1-c1ccc(O)cc1,-5%,?,-19%,3%,?
Nc1cc(OCC(F)(F)F)cc([N+](=O)[O-])c1,2%,-1%,-12%,1%,-28%
O=C(N/N=C/c1ccc(OC(=O)c2ccccc2Cl)cc1)c1cc(O)cc(O)c1,24%,-19%,-12%,-4%,71µM*
O=c1c(O)c(-c2cc(O)c(O)c(O)c2)oc2cc(O)cc(O)c12,8%,8.9µM*,-20%,-26%,16µM*
